# Rows were chosen to be rich in hits. Some 3.5% of all compounds tested hit in one or more screens of this group.
# Anthrax LF prot = Bacillus anthracis LF protease inhibitors, primary screen, biochemical, multiplex microsphere, MLPCN library; multiplex microsphere protease cleavage assay; inhibition, % at 10 µM; 360,000 tested, 0.12% active; note: plate controls were buffer without enzyme for full effect and enzyme alone for no effect
# BoNT F protease = BoNT/F light chain protease inhibitors, primary screen, biochemical, flow cytometry, MLPCN library; Botulinum neurotoxin type F light chain protease (Clostridium botulinum); Multiplex microsphere protease cleavage assay; inhibition, % at 10 µM; 360,000 tested, 0.22% active; in the data active = inhibition above about 35%, passing the limit was not always enough; inconclusive = no clear call, values can overlap the other calls; note: plate controls were buffer without enzyme for full effect and enzyme alone for no effect
# Bead autofluor = compound fluorescence in toxin protease inhibitor counterscreen; fluorescence intensity (no concentration beside the values); 360,000 tested, 3.1% active; compound autofluorescence counterscreen, microsphere flow cytometry; stronger effect = higher value; in the data active = fluorescence intensity above about 16000; inconclusive = no clear call, values can overlap the other calls
# BoNT-A LC inh2 = BoNT/A light chain protease inhibitors, primary screen, biochemical, flow cytometry, MLPCN library; multiplex microsphere protease substrate cleavage; inhibition, % at 10 µM; 360,000 tested, 0.17% active; AID 588499, 2011; note: plate controls were buffer without enzyme for full effect and enzyme alone for no effect
# BJeLR viability = MLPCN primary cell-based screen for lethality selective to Ras in HRASV12 cells. BJeLR (HRASV12) viability, CellTiter-Glo ATP luminescence, 48 h. inhibition, % (no concentration beside the values). 300,000 tested, 0.17% active. AID 1554, 2009; in the data active = inhibition above about 50%; inconclusive = no clear call, values can overlap the other calls
# * hit, by the source's call; ? = inconclusive; nt = no result shown. Cut-off read from the data, not from the text of the source, unless noted: active = inhibition above about 30%; inconclusive = no clear call, values can overlap the other calls; inactive = below that.
SMILES,Anthrax LF prot,BoNT F protease,Bead autofluor,BoNT-A LC inh2,BJeLR viability
O=C(O)CCCNS(=O)(=O)c1ccccc1,-2,-6,4356,-1,2
CCOc1ccc(N(CC(=O)NCc2ccc(F)cc2)C(=O)CCC(=O)Nc2nccs2)cc1,7,-19,4098,-3,-14
Nn1c(SC/C=C/c2ccccc2)nnc1-c1cccnc1,-3,4,21822*,3,4
CCN(c1ccc(OC)cc1)S(=O)(=O)N1CCCC(C(=O)NCc2ccc(OC(C)C)cc2)C1 (stereo unspecified),4,2,4003,0,nt
CN(C)S(=O)(=O)c1ccc(NC(=O)c2cc(-c3cccs3)nc3ccccc23)cc1,-3,-4,11040,1,1
CC(=O)Nc1ccc(SCC(=O)N(C)C2CCS(=O)(=O)C2)cc1 (stereo unspecified),-4,-1,3364,0,-6
CCn1cc(/C=C(/C#N)S(=O)(=O)c2ccccc2)cn1,-2,-3,23211*,-1,4
CCC(C)(C(=O)NC1CCCCC1)N(Cc1ccco1)C(=O)c1cnccn1 (stereo unspecified),-5,-2,16804*,0,6
CC1CCN(S(=O)(=O)N2CCC(C(=O)NC(C)c3ccccc3)CC2)CC1 (stereo unspecified),2,-2,3883,0,nt
[O-]c1ccccc1-[n+]1c(-c2ccccc2)cc(-c2ccccc2)cc1-c1ccccc1,-8,-6,3929,1,63*
CCOC(=O)N1CCN(C(=O)c2cc(C)c3c(C)nn(-c4ccccc4)c3n2)CC1,1,-1,23022*,-1,-18
O=C(CC1Sc2ncnn2C1=O)Nc1ccc(Cl)cc1 (stereo unspecified),nt,nt,nt,nt,6
CC(=O)Nc1ccc(NC(=O)C(C)OC(=O)CC23CC4CC(CC(Br)(C4)C2)C3)cc1 (stereo unspecified),-5,-3,3911,0,nt
CC(=O)c1ccc(NC(=O)COC(=O)CCc2ccc(S(=O)(=O)N3CCOCC3)cc2)cc1,-3,3,3239,0,-1
Cn1c(=O)[nH]c(=O)c2c1nc(N1CCCCCC1)n2CCSc1nc2ccccc2o1,-11,-1,6988,-2,-8
Cc1ccnc(NS(=O)(=O)c2ccc(N=CC3=C(O)CC(C)(C)CC3=O)cc2)n1,-1,2,22067*,?,-6
COc1cc(OC)c(C2C(C(=O)Nc3ccc(C)cc3C)=C(C)Nc3ncnn32)cc1OC (stereo unspecified),-3,-1,23198*,0,6
CCCNS(=O)(=O)c1ccc(NC(=O)c2cccnc2)cc1,0,1,20443*,0,-4
CN(Cc1nc(-c2ccncc2)no1)S(=O)(=O)c1ccc(Cl)cc1,-4,3,21129*,2,12
CC(=O)OCCn1c2nc(=O)[nH]c(=O)c-2nc2cc(C)c(C)cc21,-10,42*,2682,8,7
O=C(CN1CCCCC1)c1c[nH]c2ccccc12,-9,24,3702,-1,8
CC(NC(=O)c1cccs1)C(c1cccs1)N1CCOCC1 (stereo unspecified),-2,-6,10378,0,0
CC(C)Cc1nc2oc3c(NCCCN4CCOCC4)ncnc3c2c2c1CCC2,-1,-3,23301*,-1,9
COc1ccc(Br)cc1S(=O)(=O)NCCc1cccs1,8,2,8820,2,nt
CC(/C=N/NC(=O)c1cccnc1)=C\c1ccccc1,-1,0,2218,-1,-7
SMILES,Anthrax LF prot,BoNT F protease,Bead autofluor,BoNT-A LC inh2,BJeLR viability
O=C(COc1ccc(Cl)cc1Cl)NC(=O)N1CCOCC1,0,-1,16969*,-2,-10
COc1cc(S(=O)(=O)Nc2cccc(C(=O)O)c2)c(OC)cc1Cl,0,6,20274*,?,-17
CSCCC(NC(=O)C1CC1)c1nc2ccccc2[nH]1 (stereo unspecified),0,-3,20590*,0,1
CC(=O)c1cccc(-c2ccnc3c2CC(C(=O)Nc2cccc(Oc4ccccc4)c2)O3)c1 (stereo unspecified),0,1,3601,0,nt
Cc1cc(C)nc(N/N=C/c2ccco2)n1,3,-1,7861,1,5
O=C(CN1C(=O)COc2ccccc21)N(Cc1cccnc1)Cc1cccc(F)c1,0,-4,16903*,?,3
CNC(=S)NNC(=O)c1cccn(Cc2ccc(Cl)c(Cl)c2)c1=O,0,-2,22977*,1,-3

# Screens: PubChem BioAssay, several laboratories
